In PubChem BioAssay (NCATS):
Results filed as inconclusive are left out. Active and inactive are the calls of the source. The call rests on the fitted dose curve; in most records, active means well fitted inhibition curve with a large enough effect; inconclusive means small, poorly fitted or top-dose-only effect; inactive means flat fitted curve, though single readings scatter.
On the % scale 0 is the no-effect control and ±100 the full control effect.

The compounds below were run against Calcium and integrin-binding protein 1 (Homo sapiens) (UniProt Q99828) (assay: Primary qHTS for Identification of Calcium Integrin Binding Protein 1 (CIB1) Competitor (AID 1508620; further: top concentration of the series differs between compounds)). Details: CIB1-GST / FITC-alphaIIb peptide fluorescence polarization; series mostly up to 114 µM; activity change, negative = inhibition: at the top concentration.
Calcium and integrin-binding protein 1 (Homo sapiens), sequence (Q99828 whole entry, looked up): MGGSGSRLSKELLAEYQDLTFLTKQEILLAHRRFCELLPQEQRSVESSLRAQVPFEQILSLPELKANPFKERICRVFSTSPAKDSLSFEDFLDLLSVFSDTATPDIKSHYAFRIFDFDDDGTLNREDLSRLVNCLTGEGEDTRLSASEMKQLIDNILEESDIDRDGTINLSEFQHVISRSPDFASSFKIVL
Summary of the method: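 Fluorescence polarization competition: GST-tagged CIB1 (1 uM final) preincubated with compound 15 min at room temperature, then FITC-labelled alphaIIb peptide (100 nM final) added. After 15 min at room temperature, polarization read at Ex 480/Em 540.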
With `CN(C)[S+](=O)([O-])c1ccc(-c2cncc(NC(=O)c3cccs3)c2)cc1` the “activity change, negative = inhibition” value was -1.81% (inactive).
For `Cn1c2cc(C=O)sc2c2cnn(Cc3ccccc3F)c(=O)c21`, the “activity change, negative = inhibition” value was 2.22% (inactive).
`O=C(c1ccccc1O)N(Cc1ccccc1)Cc1ccccc1` was tested, and the “activity change, negative = inhibition” value was -1.67% (inactive).
With `CN1CCN(c2cccc(Nc3nn4c(=O)c5ccc(F)cc5nc4s3)c2)CC1` the “activity change, negative = inhibition” value was -14.2% (inactive).
`O=C1CC(c2ccccc2)CC2=C1C1(CCCC1)N=C(Nc1nc3ccccc3o1)N2` (stereo not given) was tested, and the “activity change, negative = inhibition” value was 0.731% (inactive).
For `CC(=O)Nc1sc2c(c1-c1cc3ccccc3s1)CCNC2`, the “activity change, negative = inhibition” value was 14.6% (inactive).
With `COc1nccc(-c2nc(Nc3ccc(F)c(F)c3)c3ccccc3n2)c1Cl` the “activity change, negative = inhibition” value was 5.91% (inactive).
`COc1cccc(C2c3c(ncn(-c4ccc(C(C)(C)C)cc4)c3=N)Oc3ccc4ccccc4c32)c1` (stereo not given) was tested, and the “activity change, negative = inhibition” value was 24.1% (inactive).
With `CC(=O)NC1CCN(c2nc(-c3ccc(Br)cc3)cs2)CC1` the “activity change, negative = inhibition” value was -1.3% (inactive).
For `COc1cccc(CNc2ccc(S(=O)(=O)Nc3nc4ccccc4o3)cc2)c1O`, the “activity change, negative = inhibition” value was -16.4% (inactive).
With `Cn1c2cc(Br)sc2c2cnn(Cc3ccc(F)cc3)c(=O)c21` the “activity change, negative = inhibition” value was 6.01% (inactive).
For `O=C(O)CNc1cccc(-c2nn3c(=O)cc(N4CCNCC4)nc3s2)c1`, the “activity change, negative = inhibition” value was -10.9% (inactive).
For `COc1cccc(C2c3c(ncn(-c4ccccc4C#N)c3=N)Oc3ccc4ccccc4c32)c1` (stereo not given), the “activity change, negative = inhibition” value was -0.988% (inactive).
With `COc1nccc(-c2nc(Nc3ccc(F)c(F)c3)c3ccccc3n2)c1OC` the “activity change, negative = inhibition” value was 3.27% (inactive).
In the case of `COc1cc(O)c(C(CC(=O)N2CCC(c3ccccc3)CC2)c2ccc(OC)c(OC)c2)c(OC)c1` (stereo not given), the “activity change, negative = inhibition” value is reported as -2.08% [at 228 µM] (inactive).
With `N#Cc1cccnc1SC1=NS(=O)(=O)c2ccccc21` the “activity change, negative = inhibition” value was -13.4% (inactive).
For `O=C(CNC(=O)c1ccccc1Cl)OC(C(=O)Nc1cc(C(F)(F)F)ccc1Cl)c1ccccc1` (stereo not given), the “activity change, negative = inhibition” value was 3.67% (inactive).
In the case of `CN(Cc1cccs1)c1ncnc2ccc(-c3ccc4cnn(C)c4c3)cc12`, the “activity change, negative = inhibition” value is reported as 4.68% (inactive).
With `CCOC(=O)c1ccc(-c2ccc3ncnc(NCc4ccc(C)o4)c3c2)o1` the “activity change, negative = inhibition” value was -7.91% (inactive).
`OC(c1ccccc1)(c1ccccc1)c1cnc2ccccn12` was tested, and the “activity change, negative = inhibition” value was -4.38% (inactive).
For `CCOc1ccccc1-c1nnc2n1N=C(c1cccc(OC)c1)CS2`, the “activity change, negative = inhibition” value was -4.08% (inactive).
In the case of `Cc1noc(C)c1-c1ccc2ncnc(NCC3CCN(C)CC3)c2c1`, the “activity change, negative = inhibition” value is reported as 5.8% (inactive).
For `CN(C)c1cccc(-c2cc(N3CCC(C(N)=O)CC3)ncn2)c1`, the “activity change, negative = inhibition” value was 0.727% (inactive).
`Fc1cccc(Nc2nc(-c3ccncc3)nc3ccccc23)c1` was tested, and the “activity change, negative = inhibition” value was 9.62% (inactive).
For `Cc1cc(C)nc(NC(=S)N2CCN(c3ncc(Cl)cc3Cl)CC2)c1`, the “activity change, negative = inhibition” value was 1.26% (inactive).
For `[O-][n+]1onc(-c2ccccc2)c1/C=N/O`, the “activity change, negative = inhibition” value was -2.29% (inactive).
With `Cc1c(C(=O)OC[C@H]2CCCO2)[nH]c2c1C(=O)CC(c1ccco1)C2` (stereo not given in full) the “activity change, negative = inhibition” value was -17.8% (inactive).
For `COc1ccc(NCc2ccc(O)c3ncccc23)nc1`, the “activity change, negative = inhibition” value was 20.3% (inactive).
In the case of `O=C(Nc1ccc(-c2nc3ccccc3[nH]2)cc1)c1ccc(C(F)(F)F)cc1`, the “activity change, negative = inhibition” value is reported as 5.85% (inactive).
In the case of `c1ccc(CN(Cc2ccccc2)Cc2nnc(-c3cc4ccccc4[nH]3)s2)cc1`, the “activity change, negative = inhibition” value is reported as 1.52% (inactive).
In the case of `Cc1ccc(OCCn2c(CCNC(=O)c3ccc(C#N)cc3)nc3ccccc32)cc1`, the “activity change, negative = inhibition” value is reported as 1.57% (inactive).
With `CC(=O)Nc1cccc(S(=O)(=O)N2CCN(S(=O)(=O)c3c(F)cccc3F)CC2)c1` the “activity change, negative = inhibition” value was -2.55% (inactive).
For `COc1cccc(C2C(C#N)=C(NC(=O)CCc3ccccc3)Oc3ccc4ccccc4c32)c1` (stereo not given), the “activity change, negative = inhibition” value was 0.454% (inactive).
In the case of `Cn1nnnc1Sc1ncnc2scc(-c3ccccc3Br)c12`, the “activity change, negative = inhibition” value is reported as 2.41% (inactive).
With `Cc1cc2c(s1)c(C=O)c(C(=O)NCc1ccccc1F)n2C` the “activity change, negative = inhibition” value was -2.6% (inactive).
`COc1ccc(C2=Nn3c(nnc3-c3cc(OC)ccc3OC)SC2)cc1` was tested, and the “activity change, negative = inhibition” value was -4.7% (inactive).
For `N#CN1CCC(NS(=O)(=O)c2cccc(F)c2)C1` (stereo not given), the “activity change, negative = inhibition” value was 0.0415% (inactive).
For `N#Cc1nc(Nc2cc(F)cc(Cl)c2)nc(NC2CCCC2)n1`, the “activity change, negative = inhibition” value was 5.14% (inactive).
`O=C1CCc2cc(S(=O)(=O)Nc3ccc(Cl)c(Cl)c3)ccc2N1` was tested, and the “activity change, negative = inhibition” value was -11.3% (inactive).
For `Cc1cccc(C(=O)NCC(=O)OC(C(=O)Nc2cc(C(F)(F)F)ccc2Cl)c2ccccc2)c1` (stereo not given), the “activity change, negative = inhibition” value was 1.26% (inactive).
